# In PubChem BioAssay:
# Where “and” joins values, the source holds several entries; their conditions need not be identical. Equal values may be shown once. Records with an inconclusive call do not appear. For some of these results: Potency and affinity values are given separately. Calls of active or inactive are those of the source. Unless noted, no rule for the calls is given here.
# Legend:
# [1] = liver-stage malaria parasite load reduction – cell-based, known kinase inhibitor set, luminescence, hepatoma host viability (AID 624392); settings: Plasmodium liver stage in hepatoma cells, luciferase luminescence, concentration not given here; liver cell % of control: measured here: host liver cell viability; parasite % of control: stronger effect = lower value;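 also: infected cells incubated roughly two days before readout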
# [2] = viability loss with induced miR-34 in A549 – imaging, A549 dox-inducible miR-34, nuclei and caspase counts, primary screen (AID 1347080;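 active = compounds whose cell count with miR-34 switched on is under 0.7 times the count with it off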); settings: A549 miR-34 inducible, Hoechst nuclei count, 48 h
# [3] = MELAS cybrid and Rieske KO viability enhancers – cell-based, MELAS cybrids, Rieske KO mouse fibroblasts, CellTiter-Glo, primary screen (AID 1508586;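 active = mean z-score across replicates of 1.96 or higher in either the MELAS or the Rieske mutant cell line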;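 also: z relative to plate mean and SD of compound and empty wells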); settings: low glucose
# [4] = P. berghei load reduction in hepatocytes – cell-based, HepG2, luciferase luminescence, HepG2 viability, primary screen (AID 624349; in the data active = parasite load remaining mostly below about 12%, no sharp cut-off; inactive = mostly above about 10%;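 also: 100% = mean of DMSO negative control wells on the same plate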); settings: P. berghei liver stage in HepG2, luciferase luminescence, concentration not given here; parasite load remaining: stronger effect = lower value; viability: measured here: HepG2 viability without parasites
# [5] = blockers of polyQ-driven CASP3 activation – cell-based (AID 1583); settings: polyglutamine-induced caspase-3 activation, cell assay; stronger effect = higher value;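 tested at 10 µM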
# [6] = yeast 75Q aggregation reduction – 75Q-TubU reporter (AID 1593); settings: Yeast 75Q polyglutamine aggregation reporter
# [7] = restoration of touch response, mutant HTT neurons – whole organism, C. elegans mechanosensory neurons, N-terminal huntingtin (AID 1599); settings: C. elegans polyQ-huntingtin mechanosensory neurons, stronger effect = higher value
# [8] = blockers of cytochrome c efflux from mitochondria – biochemical, purified mitochondria (AID 1603); settings: stronger effect = lower value;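 also: mouse liver mitochondria challenged with calcium chloride; signal normalized to the plate average as 100%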
# [9] = polyglutamine aggregate formation blockers (AID 1604); settings: polyglutamine-induced protein aggregation inhibition assay; stronger effect = higher value; tested at 2.5 µM
# [10] = rescue of PC12 cells from polyQ htt toxicity – LDH release (AID 1610); settings: PC12 mutant huntingtin toxicity, final LDH at 4 uM, stronger effect = lower value
# [11] = glutamate transport activators, MN-1 cells, MN-1 cell line (AID 1612); settings: MN-1 motor neuron cells, stronger effect = higher value;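 also: tested at 1 µM final; 0% = mean of DMSO vehicle wells on each plate; positive means more glutamate uptake than control and negative means less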
# [12] = 75Q-TubH aggregate inhibition, S. cerevisiae, yeast (AID 1616); settings: S. cerevisiae 75Q-TubH polyglutamine aggregation suppression; stronger effect = higher value
# [13] = molecular target: ATP-dependent translocase ABCB1 (Homo sapiens) (UniProt P08183); experiment: P-glycoprotein substrate transport blockade – cell-based (AID 377; in the data active = fluorescence slope change above about 50%); settings: MDR1-expressing cells, fluorescent substrate accumulation slope; stronger effect = higher value; concentration not given here
# Chain of ATP-dependent translocase ABCB1 (Homo sapiens) (P08183 whole entry, looked up): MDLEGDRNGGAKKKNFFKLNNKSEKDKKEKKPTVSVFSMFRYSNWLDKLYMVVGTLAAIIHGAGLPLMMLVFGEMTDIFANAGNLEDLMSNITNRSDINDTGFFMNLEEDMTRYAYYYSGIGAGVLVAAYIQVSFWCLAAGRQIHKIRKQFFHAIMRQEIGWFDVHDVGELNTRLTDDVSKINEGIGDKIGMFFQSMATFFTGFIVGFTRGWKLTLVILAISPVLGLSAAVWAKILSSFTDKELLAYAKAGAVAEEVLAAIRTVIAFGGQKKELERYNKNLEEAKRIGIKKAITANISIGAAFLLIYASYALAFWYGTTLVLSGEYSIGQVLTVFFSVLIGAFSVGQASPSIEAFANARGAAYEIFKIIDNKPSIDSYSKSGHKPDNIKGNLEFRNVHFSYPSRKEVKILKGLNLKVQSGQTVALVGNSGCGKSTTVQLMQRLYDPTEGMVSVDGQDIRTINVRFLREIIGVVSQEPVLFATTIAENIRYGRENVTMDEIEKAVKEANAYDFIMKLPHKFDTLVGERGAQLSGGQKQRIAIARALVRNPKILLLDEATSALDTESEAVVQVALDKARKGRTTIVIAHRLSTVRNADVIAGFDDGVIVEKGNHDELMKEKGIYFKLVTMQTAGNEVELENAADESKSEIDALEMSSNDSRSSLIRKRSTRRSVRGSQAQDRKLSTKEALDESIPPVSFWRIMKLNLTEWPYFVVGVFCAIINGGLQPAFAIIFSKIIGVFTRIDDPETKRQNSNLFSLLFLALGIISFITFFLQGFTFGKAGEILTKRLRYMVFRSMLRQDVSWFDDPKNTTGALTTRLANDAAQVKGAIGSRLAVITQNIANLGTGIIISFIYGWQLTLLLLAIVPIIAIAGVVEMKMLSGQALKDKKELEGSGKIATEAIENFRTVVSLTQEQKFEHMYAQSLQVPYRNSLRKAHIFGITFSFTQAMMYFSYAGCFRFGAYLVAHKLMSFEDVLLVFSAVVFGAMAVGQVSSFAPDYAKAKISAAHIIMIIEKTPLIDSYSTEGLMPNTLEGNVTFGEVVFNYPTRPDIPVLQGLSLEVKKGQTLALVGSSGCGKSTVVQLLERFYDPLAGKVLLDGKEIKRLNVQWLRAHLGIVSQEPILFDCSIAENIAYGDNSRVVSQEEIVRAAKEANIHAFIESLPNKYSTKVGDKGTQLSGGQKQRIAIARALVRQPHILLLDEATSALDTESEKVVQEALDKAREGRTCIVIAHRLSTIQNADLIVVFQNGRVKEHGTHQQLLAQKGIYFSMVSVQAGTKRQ
# [14] = GFP-Q80 aggregate reduction, neuronal-like cells, cell-based, NGF-treated PC12, GFPQ80 (AID 1614); settings: PC12 NGF-treated GFP-polyQ80 inclusion reduction;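 also: lower means fewer inclusions and 0 means no inclusions at all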
# [15] = molecular target: NAD(+) hydrolase SARM1 (Homo sapiens) (UniProt Q6SZW1); experiment: blocking NAD cleavage by SARM1 SAM-TIR – cell lysate, NAD-Glo luminescence (AID 1508614;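 active = compound whose remaining NAD level is above about 45 nM, limit read from the data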;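 also: higher remaining NAD means stronger inhibition of SARM1 NADase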); settings: SAM-TIR HEK293T lysate NADase, at 1 µM, stronger effect = higher value
# Chain of NAD(+) hydrolase SARM1 (Homo sapiens) (Q6SZW1 whole entry, looked up): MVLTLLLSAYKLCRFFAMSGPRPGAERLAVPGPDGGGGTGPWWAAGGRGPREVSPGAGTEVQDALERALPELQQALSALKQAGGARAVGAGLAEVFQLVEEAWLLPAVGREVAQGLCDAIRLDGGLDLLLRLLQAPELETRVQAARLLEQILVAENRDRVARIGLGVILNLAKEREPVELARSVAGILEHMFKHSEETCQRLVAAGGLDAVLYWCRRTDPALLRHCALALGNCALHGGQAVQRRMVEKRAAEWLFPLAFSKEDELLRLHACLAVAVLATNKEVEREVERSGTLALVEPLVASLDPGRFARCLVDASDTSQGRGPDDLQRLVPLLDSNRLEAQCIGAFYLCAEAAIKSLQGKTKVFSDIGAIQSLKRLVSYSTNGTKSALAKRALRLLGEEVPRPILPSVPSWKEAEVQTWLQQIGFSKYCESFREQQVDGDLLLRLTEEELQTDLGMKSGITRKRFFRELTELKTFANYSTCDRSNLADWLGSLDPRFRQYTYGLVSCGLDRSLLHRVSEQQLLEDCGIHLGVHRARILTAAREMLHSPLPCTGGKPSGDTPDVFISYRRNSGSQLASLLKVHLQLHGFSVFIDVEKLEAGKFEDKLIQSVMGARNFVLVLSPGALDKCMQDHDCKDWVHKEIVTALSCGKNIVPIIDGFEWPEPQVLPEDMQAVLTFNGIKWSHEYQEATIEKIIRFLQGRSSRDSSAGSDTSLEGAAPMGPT
# [16] = compounds altering viability of human ES cells (AID 493140); settings: human embryonic stem cell survival screen; stronger effect = higher value;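 also: cells exposed to compounds for four days before counting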
# [17] = tested on: Hepatitis C virus NS3 helicase; experiment: blockers of NS3h binding to ssDNA – biochemical, fluorescence polarization, LOPAC1280 library, primary screen (AID 687035; in the data active = inhibition above about 37%); settings: Purified HCV NS3 helicase, Cy5-dT15 ssDNA binding fluorescence polarization; stronger effect = higher value; concentration not given here
# [18] = compounds altering Cy5-DNA-NS3h complex signal – biochemical, LOPAC1280, artefact control for HCV NS3 helicase inhibitor project (AID 687037); settings: Cy5-DNA-NS3h complex fluorescence interference counterscreen
# [19] = molecular target: Mitogen-activated protein kinase 7 (Homo sapiens) (UniProt Q13164); experiment: Gal4-ERK5 driven luciferase induction – cell-based, HTS, primary screen (AID 1508626;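 active = luciferase signal above three times the same-plate solvent-only control wells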;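 also: luciferase driven by Gal4-ERK5 fusion binding five Gal4 sites before minimal TATA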); settings: HeLa Gal4-ERK5 transactivation, 18 h, at 5 µM, stronger effect = higher value
# Chain of Mitogen-activated protein kinase 7 (Homo sapiens) (Q13164 whole entry, looked up, the tested form may be a part): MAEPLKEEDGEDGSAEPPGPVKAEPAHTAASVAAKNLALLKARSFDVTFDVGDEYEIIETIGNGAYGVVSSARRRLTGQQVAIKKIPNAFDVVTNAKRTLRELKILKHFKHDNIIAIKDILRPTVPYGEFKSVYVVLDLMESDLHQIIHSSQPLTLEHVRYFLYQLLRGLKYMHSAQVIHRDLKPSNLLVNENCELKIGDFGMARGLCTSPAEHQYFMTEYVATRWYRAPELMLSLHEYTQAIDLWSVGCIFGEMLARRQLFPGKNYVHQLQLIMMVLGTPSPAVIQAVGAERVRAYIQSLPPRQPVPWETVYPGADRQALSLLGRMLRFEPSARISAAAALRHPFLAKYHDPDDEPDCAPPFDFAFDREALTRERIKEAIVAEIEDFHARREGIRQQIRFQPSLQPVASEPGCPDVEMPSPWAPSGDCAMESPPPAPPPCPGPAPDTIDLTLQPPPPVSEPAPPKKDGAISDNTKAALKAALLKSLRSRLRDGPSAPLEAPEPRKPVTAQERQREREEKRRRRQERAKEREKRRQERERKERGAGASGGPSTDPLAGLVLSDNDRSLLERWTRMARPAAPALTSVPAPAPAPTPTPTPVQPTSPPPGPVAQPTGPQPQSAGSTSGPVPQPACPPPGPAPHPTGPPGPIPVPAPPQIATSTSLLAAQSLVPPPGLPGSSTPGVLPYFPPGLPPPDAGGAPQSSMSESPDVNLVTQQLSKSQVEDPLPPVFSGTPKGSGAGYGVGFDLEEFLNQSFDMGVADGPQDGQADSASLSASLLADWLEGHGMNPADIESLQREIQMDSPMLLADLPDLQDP
# [20] = stronger effect = lower value, cell number ratio, induced over uninduced
# [21] = measured here: relative caspase fold change +Dox/-Dox
# [22] = measured here: total cells with miR-34 induction, stronger effect = lower value
# [23] = measured here: total cells without miR-34 induction
# [24] = MELAS cybrid survival, CellTiter-Glo 48 h, stronger effect = higher value
# [25] = Rieske KO mouse fibroblast survival, CellTiter-Glo 72 h
compound,measurement,setting,value
CC1CCN(C(=O)CC#N)CC1N(C)c1ncnc2[nH]ccc12 (stereo not drawn),liver cell % of control,[1],104% and 99.8%
same,parasite % of control,[1],80.9% (inactive) and 77.3% (inactive) and 45.5% (inactive)
same,fold change,[2]; [20],0.908 (inactive) and 0.927 (inactive)
same,fold change,[2]; [21],0.692 and 0.73
same,cell count,[2]; [22],9120 and 9790
same,cell count,[2]; [23],10000 and 10600
same,z-score,[3]; [24],-0.285 (inactive) and -0.386 (inactive)
same,z-score,[3]; [25],-0.101 and -0.511
CCCC(=O)Nc1ncnc2c1ncn2[C@@H]1O[C@@H]2OP(=O)(O)OC[C@H]2[C@H]1OC(=O)CCC,parasite load remaining,[4],71.6% (inactive)
same,viability,[4],101%
same,fold change,[2]; [20],0.912 (inactive)
same,fold change,[2]; [21],1.18
same,cell count,[2]; [22],9650
same,cell count,[2]; [23],10600
same,z-score,[3]; [24],0.66 (inactive)
same,z-score,[3]; [25],0.0496
C=C(NC(=O)C(=C)NC(=O)c1csc(C2=N[C@H]3c4csc(n4)[C@H]4NC(=O)c5csc(n5)[C@H]([C@@](C)(O)[C@@H](C)O)NC(=O)[C@H]5CSC(=N5)/C(=C\C)NC(=O)[C@H]([C@@H](C)O)NC(=O)c5csc(n5)[C@]3(CC2)NC(=O)[C@H](C)NC(=O)C(=C)NC(=O)[C@H](C)NC(=O)[C@H](C(C)CC)N[C@@H]2C=Cc3c([C@H](C)O)cc(nc3[C@H]2O)C(=O)O[C@@H]4C)n1)C(N)=O (stereo partly drawn),parasite load remaining,[4],8.38% (inactive)
same,viability,[4],102%
same,fold change,[2]; [20],0.85 (inactive)
same,fold change,[2]; [21],1.56
same,cell count,[2]; [22],7430
same,cell count,[2]; [23],8740
same,z-score,[3]; [24],5.43 (active)
same,z-score,[3]; [25],3.6
O=C1NC(=O)C(=Cc2cccc(C(F)(F)F)c2)S1,liver cell % of control,[1],81.5% and 80.8% and 97.3%
same,parasite % of control,[1],0.631% (inactive) and 2.17% (inactive) and 7.31% (inactive)
same,fold change,[2]; [20],0.809 (inactive)
same,fold change,[2]; [21],0.469
same,cell count,[2]; [22],7740
same,cell count,[2]; [23],9570
same,z-score,[3]; [24],-0.352 (inactive)
same,z-score,[3]; [25],0.482
CC(Cc1ccc(O)c(O)c1)C(C)Cc1ccc(O)c(O)c1 (stereo not drawn),inhibition,[5],-3.14%
same,score,[6],0.83
same,rescue above control,[7],-2.86
same,cytochrome c release ratio,[8],3.11
same,inhibition of aggregation,[9],-17%
same,normalised LDH release,[10],0.415
same,glutamate uptake change,[11],67.2%
same,aggregation suppression score,[12],0.665
same,fold change,[2]; [20],1.04 (inactive)
same,fold change,[2]; [21],1.01
same,cell count,[2]; [22],5990
same,cell count,[2]; [23],5750
CC[C@]12CCCN3CCc4c(n(c5ccccc45)[C@](O)(C(=O)OC)C1)[C@@H]32,fluorescence slope change,[13],15.4% (inactive)
same,inhibition,[5],18.7%
same,score,[6],1.6
same,rescue above control,[7],4.14
same,cytochrome c release ratio,[8],1.05
same,inhibition of aggregation,[9],27%
same,glutamate uptake change,[11],-2.93%
same,inclusion score,[14],2.5
same,aggregation suppression score,[12],1.32
same,parasite load remaining,[4],112% (inactive) and 81.9% (inactive) and 58.4% (inactive)
same,viability,[4],102% and 72.1% and 74.9%
same,fold change,[2]; [20],0.786 (inactive)
same,fold change,[2]; [21],1.26
same,cell count,[2]; [22],7940
same,cell count,[2]; [23],10100
O=[N+]([O-])OCC(CO[N+](=O)[O-])O[N+](=O)[O-],parasite load remaining,[4],15.2% (inactive)
same,viability,[4],94.3%
same,fold change,[2]; [20],0.846 (inactive)
same,fold change,[2]; [21],4.5
same,cell count,[2]; [22],10800
same,cell count,[2]; [23],12700
same,remaining NAD,[15],10 nM (inactive)
CC1(C)S[C@@H]2[C@H](NC(=O)[C@H](NC(=O)N3CCNC3=O)c3ccccc3)C(=O)N2C1C(=O)O (stereo partly drawn),inhibition,[5],10.9%
same,score,[6],1.31
same,rescue above control,[7],-2.48
same,cytochrome c release ratio,[8],1.14
same,inhibition of aggregation,[9],54.5%
same,glutamate uptake change,[11],7.74%
same,inclusion score,[14],2
same,aggregation suppression score,[12],1.29
same,survival,[16],4.75 (inactive)
same,parasite load remaining,[4],188% (inactive) and 42.9% (inactive)
same,viability,[4],87.9% and 114%
same,fold change,[2]; [20],0.882 (inactive)
same,fold change,[2]; [21],3.93
same,cell count,[2]; [22],12000
same,cell count,[2]; [23],13600
O=C1NC(=O)C(=Cc2ccc(-c3ccc(F)cc3O)o2)S1,liver cell % of control,[1],115% and 104% and 93.4%
same,parasite % of control,[1],1.06% (inactive) and 3.29% (inactive) and 2.91% (inactive)
same,fold change,[2]; [20],0.91 (inactive)
same,fold change,[2]; [21],0.626
same,cell count,[2]; [22],8670
same,cell count,[2]; [23],9530
same,z-score,[3]; [24],-0.351 (inactive)
same,z-score,[3]; [25],-0.0319
COc1ccc(-c2ccc3c(N4CCOCC4)nc(N4CC(C)OC(C)C4)nc3n2)cc1CO (stereo not drawn),liver cell % of control,[1],228% and 225% and 144%
same,parasite % of control,[1],168% (inactive) and 180% (inactive) and 510% (inactive)
same,fold change,[2]; [20],1.04 (inactive)
same,fold change,[2]; [21],0.95
same,cell count,[2]; [22],2720
same,cell count,[2]; [23],2620
same,z-score,[3]; [24],3.15 (active)
same,z-score,[3]; [25],-0.466
C[C@H](Cn1cnc2c(N)ncnc21)OCP(=O)(O)O,fold change,[2]; [20],0.942 (inactive)
same,fold change,[2]; [21],0.901
same,cell count,[2]; [22],9100
same,cell count,[2]; [23],9660
same,remaining NAD,[15],10 nM (inactive)
CC(C)CCN1c2nc(Nc3cc(F)c(O)c(F)c3)ncc2N(C)C(=O)C1C (stereo not drawn),liver cell % of control,[1],87.7% and 90.4% and 106%
same,parasite % of control,[1],35.4% (inactive) and 66.2% (inactive) and 39.4% (inactive)
same,fold change,[2]; [20],1.05 (inactive)
same,fold change,[2]; [21],0.299
same,cell count,[2]; [22],2560
same,cell count,[2]; [23],2450
same,z-score,[3]; [24],0.0608 (inactive)
same,z-score,[3]; [25],-0.296
NC[C@H]1O[C@H](OC2[C@@H](N)C[C@@H](N)[C@H](O)[C@H]2O[C@@H]2O[C@H](CO)[C@@H](O)[C@H]2O)[C@H](N)[C@@H](O)[C@@H]1O (stereo partly drawn),parasite load remaining,[4],77.5% (inactive)
same,viability,[4],92.8%
same,fold change,[2]; [20],1.02 (inactive)
same,fold change,[2]; [21],0.629
same,cell count,[2]; [22],9070
same,cell count,[2]; [23],8900
same,z-score,[3]; [24],-0.509 (inactive)
same,z-score,[3]; [25],0.171
CCc1c(C(=O)NCCc2ccc(N3CCCCC3)cc2)[nH]c2ccc(Cl)cc12,inhibition,[17],0% (inactive)
same,fluorescence ratio (interference),[18],1 (inactive)
same,fold change,[2]; [20],0.939 (inactive)
same,fold change,[2]; [21],0.558
same,cell count,[2]; [22],7490
same,cell count,[2]; [23],7980
same,z-score,[3]; [24],0.376 (inactive)
same,z-score,[3]; [25],-0.206
C[C@]1(OC(=O)/C=C/c2ccccc2)C[C@@H](O)[C@]2(O)C=CO[C@@H](O[C@@H]3O[C@H](CO)[C@@H](O)[C@H](O)[C@H]3O)[C@@H]21,parasite load remaining,[4],121% (inactive)
same,viability,[4],74.8%
same,fold change,[2]; [20],0.943 (inactive)
same,fold change,[2]; [21],0.61
same,cell count,[2]; [22],9240
same,cell count,[2]; [23],9800
same,luciferase signal,[19],28 AU (inactive)
